# Source: publication PMC7862700, “An all-to-all approach to the identification of sequence-specific readers for epigenetic DNA modifications on cytosine”
# Experiments:
# Experiment in all cases: DAPPL (digital affinity profiling via proximity ligation, sequencing); 10 mM Tris-HCl pH 7.5, 50 mM NaCl, 1 mM DTT, 4% glycerol, room temperature, 30 min; GST-TFs on glutathione beads, 16-mer random dsDNA library, 0.1% formaldehyde crosslink after washing; high values mean tight binding
# FLI1 = target: T1, FLI1 (Homo sapiens, UniProt Q01543 1-452); settings: protein: recombinant; tags: N-terminal GST; dsDNA, one strand shown
# T1 sequence: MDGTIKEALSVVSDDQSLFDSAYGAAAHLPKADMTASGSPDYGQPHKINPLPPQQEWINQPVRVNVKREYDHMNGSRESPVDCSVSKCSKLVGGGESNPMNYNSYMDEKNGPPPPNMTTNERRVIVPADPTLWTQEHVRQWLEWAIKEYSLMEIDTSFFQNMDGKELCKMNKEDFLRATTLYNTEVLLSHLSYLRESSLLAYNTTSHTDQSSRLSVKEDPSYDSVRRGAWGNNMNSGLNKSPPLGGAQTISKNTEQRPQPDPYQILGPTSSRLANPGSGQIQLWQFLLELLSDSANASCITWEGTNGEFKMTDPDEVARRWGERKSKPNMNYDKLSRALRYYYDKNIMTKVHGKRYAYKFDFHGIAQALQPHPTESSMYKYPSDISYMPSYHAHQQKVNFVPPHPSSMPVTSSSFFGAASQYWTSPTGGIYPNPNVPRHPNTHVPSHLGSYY
# Outline: (§1)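 Human transcription factors fused to GST were expressed in yeast, captured on glutathione beads, given DNA barcodes and pooled with a GST-only negative control. Pools were incubated with 200 nmole of a 16-mer random double-stranded DNA library in Tris/NaCl/DTT/glycerol buffer at room temperature for 30 min. They were then washed, crosslinked with 0.1% formaldehyde, proximity-ligated (BsaI/T4 ligase, 1 h, 37 °C), PCR-amplified and sequenced on an Illumina NextSeq500. Binding signal is each 6-mer's read frequency for a factor divided by its frequency for the GST control.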
# ELK1 = target: T2, ELK1 (Homo sapiens, UniProt P19419 1-428); settings: protein: recombinant; tags: N-terminal GST; dsDNA, one strand shown
# T2 sequence: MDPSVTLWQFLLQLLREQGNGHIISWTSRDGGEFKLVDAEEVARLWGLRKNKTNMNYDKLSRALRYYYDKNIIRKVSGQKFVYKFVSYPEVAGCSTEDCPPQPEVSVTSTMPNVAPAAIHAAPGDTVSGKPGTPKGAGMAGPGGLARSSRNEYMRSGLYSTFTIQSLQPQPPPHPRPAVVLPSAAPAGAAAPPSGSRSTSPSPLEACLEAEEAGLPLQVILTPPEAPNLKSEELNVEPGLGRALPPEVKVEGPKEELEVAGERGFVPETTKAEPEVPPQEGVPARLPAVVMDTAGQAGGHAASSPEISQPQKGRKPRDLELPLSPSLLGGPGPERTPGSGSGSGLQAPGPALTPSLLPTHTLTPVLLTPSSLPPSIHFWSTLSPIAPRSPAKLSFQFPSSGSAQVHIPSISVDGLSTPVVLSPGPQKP
# Outline: as §1
# GABPA = target: T3, GABPA (Homo sapiens, UniProt Q06546 1-454); settings: protein: recombinant; tags: N-terminal GST; dsDNA, one strand shown
# T3 sequence: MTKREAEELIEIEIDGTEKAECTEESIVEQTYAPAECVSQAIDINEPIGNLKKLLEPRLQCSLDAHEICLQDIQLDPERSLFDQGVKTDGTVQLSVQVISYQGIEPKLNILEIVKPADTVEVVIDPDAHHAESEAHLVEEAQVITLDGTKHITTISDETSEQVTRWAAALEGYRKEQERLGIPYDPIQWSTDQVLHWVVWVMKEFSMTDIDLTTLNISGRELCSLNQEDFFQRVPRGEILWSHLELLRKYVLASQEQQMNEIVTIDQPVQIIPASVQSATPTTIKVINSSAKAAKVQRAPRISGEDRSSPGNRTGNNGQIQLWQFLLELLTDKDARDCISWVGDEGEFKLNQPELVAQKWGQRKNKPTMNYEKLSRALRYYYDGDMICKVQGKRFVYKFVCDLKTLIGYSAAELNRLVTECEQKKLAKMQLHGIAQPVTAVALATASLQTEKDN
# Outline: as §1
# ERG = target: T4, ERG (Homo sapiens, UniProt P11308 1-479); settings: protein: recombinant; tags: N-terminal GST; dsDNA, one strand shown
# T4 sequence: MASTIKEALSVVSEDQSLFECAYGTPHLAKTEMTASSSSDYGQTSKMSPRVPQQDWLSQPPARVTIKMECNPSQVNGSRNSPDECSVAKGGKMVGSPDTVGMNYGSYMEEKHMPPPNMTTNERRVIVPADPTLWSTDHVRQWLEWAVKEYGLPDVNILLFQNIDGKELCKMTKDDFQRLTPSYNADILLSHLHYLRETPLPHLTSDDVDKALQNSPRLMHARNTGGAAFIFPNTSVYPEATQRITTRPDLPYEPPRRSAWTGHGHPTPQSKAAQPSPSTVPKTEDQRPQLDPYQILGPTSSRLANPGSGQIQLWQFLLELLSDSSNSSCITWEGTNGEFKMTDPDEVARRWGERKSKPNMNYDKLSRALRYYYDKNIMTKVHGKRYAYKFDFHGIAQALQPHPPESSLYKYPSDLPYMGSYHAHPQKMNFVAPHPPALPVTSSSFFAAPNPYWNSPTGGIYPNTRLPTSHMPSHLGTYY
# Outline: as §1
# ELF1 = ELF1 (Homo sapiens, UniProt P32519 1-619); settings: protein: recombinant; tags: N-terminal GST; dsDNA, one strand shown
# Outline: as §1
# EHF = target: T5, EHF (Homo sapiens, UniProt Q9NZC4 1-300); settings: protein: recombinant; tags: N-terminal GST; dsDNA, one strand shown
# T5 sequence: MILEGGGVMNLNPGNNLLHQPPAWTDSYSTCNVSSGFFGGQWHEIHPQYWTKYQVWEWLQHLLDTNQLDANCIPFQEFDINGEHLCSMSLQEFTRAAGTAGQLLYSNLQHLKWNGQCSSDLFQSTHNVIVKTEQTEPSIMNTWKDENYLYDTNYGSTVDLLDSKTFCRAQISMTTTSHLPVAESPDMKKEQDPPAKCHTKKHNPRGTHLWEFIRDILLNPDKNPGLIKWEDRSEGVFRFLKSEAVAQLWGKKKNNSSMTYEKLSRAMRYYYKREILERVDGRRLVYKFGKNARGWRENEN
# Outline: as §1
# SPI1 = SPI1 (Homo sapiens, UniProt P17947 1-270); settings: protein: recombinant; tags: N-terminal GST; dsDNA, one strand shown
# Outline: as §1
# SPIB = SPIB (Homo sapiens, UniProt Q01892 1-262); settings: protein: recombinant; tags: N-terminal GST; dsDNA, one strand shown
# Outline: as §1
# ELK3 = target: T6, ELK3 (Homo sapiens, UniProt P41970 1-407); settings: protein: recombinant; tags: N-terminal GST; dsDNA, one strand shown
# T6 sequence: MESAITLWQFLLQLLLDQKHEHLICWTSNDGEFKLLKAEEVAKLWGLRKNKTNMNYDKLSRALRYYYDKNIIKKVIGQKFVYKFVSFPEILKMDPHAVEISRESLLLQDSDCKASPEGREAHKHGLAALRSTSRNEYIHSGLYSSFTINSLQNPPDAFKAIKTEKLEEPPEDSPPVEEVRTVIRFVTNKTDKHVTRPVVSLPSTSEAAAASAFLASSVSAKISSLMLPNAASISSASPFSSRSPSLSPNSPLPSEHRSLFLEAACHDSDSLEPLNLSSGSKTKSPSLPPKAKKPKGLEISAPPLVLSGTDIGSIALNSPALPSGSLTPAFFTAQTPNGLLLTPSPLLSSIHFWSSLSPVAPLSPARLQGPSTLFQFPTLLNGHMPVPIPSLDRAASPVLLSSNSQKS
# Outline: as §1
# FEV = target: T7, FEV (Homo sapiens, UniProt Q99581 1-238); settings: protein: recombinant; tags: N-terminal GST; dsDNA, one strand shown
# T7 sequence: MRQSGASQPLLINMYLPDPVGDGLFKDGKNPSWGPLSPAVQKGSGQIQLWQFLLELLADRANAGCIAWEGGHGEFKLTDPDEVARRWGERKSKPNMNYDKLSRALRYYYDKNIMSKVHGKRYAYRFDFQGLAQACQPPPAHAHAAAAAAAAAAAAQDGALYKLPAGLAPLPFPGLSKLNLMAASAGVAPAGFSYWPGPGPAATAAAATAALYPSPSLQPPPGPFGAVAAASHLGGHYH
# Outline: as §1
# ETV5 = ETV5 (Homo sapiens, UniProt P41161 1-510); settings: protein: recombinant; tags: N-terminal GST; dsDNA, one strand shown
# Outline: as §1
# HSF1 = HSF1 (Homo sapiens, UniProt Q00613 1-529); settings: protein: recombinant; tags: N-terminal GST; chain copies: 3; dsDNA, one strand shown
# Outline: as §1
# SPIC = target: T8, SPIC (Homo sapiens, UniProt Q8N5J4 1-248); settings: protein: recombinant; tags: N-terminal GST; dsDNA, one strand shown
# T8 sequence: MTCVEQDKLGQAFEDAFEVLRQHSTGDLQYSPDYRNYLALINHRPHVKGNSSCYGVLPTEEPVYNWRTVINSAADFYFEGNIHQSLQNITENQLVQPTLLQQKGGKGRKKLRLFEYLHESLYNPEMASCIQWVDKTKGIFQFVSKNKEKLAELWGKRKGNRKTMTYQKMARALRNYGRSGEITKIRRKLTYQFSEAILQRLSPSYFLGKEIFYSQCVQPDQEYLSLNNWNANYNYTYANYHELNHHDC
# Outline: as §1
# ELF4 = ELF4 (Homo sapiens, UniProt Q99607 1-663); settings: protein: recombinant; tags: N-terminal GST; dsDNA, one strand shown
# Outline: as §1
# ELK4 = target: T9, ELK4 (Homo sapiens, UniProt P28324-2 1-405); settings: protein: recombinant; tags: N-terminal GST; dsDNA, one strand shown
# T9 sequence: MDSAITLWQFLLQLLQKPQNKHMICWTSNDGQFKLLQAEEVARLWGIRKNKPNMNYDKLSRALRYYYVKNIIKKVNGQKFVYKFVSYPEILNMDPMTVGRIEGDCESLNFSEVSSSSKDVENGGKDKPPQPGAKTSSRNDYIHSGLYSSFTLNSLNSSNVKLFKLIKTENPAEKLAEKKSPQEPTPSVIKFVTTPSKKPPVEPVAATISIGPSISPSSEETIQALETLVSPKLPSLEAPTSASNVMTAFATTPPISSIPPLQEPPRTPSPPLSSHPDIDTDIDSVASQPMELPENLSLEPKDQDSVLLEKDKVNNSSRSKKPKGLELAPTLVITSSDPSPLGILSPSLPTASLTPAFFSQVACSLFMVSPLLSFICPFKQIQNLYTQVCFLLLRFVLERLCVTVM
# Outline: as §1
# ETV2 = target: T10, ETV2 (Homo sapiens, UniProt O00321 1-342); settings: protein: recombinant; tags: N-terminal GST; dsDNA, one strand shown
# T10 sequence: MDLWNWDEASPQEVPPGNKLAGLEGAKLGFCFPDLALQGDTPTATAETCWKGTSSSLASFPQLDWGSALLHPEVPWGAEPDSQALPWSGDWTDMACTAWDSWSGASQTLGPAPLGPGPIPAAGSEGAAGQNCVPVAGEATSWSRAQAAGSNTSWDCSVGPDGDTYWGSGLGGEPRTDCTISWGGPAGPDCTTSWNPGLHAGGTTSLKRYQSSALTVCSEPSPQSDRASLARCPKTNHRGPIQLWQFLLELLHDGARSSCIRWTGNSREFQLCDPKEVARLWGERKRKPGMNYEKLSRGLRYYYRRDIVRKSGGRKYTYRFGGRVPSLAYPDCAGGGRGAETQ
# Outline: as §1
# ELF3 = target: T11, ELF3 (Homo sapiens, UniProt P78545 1-371); settings: protein: recombinant; tags: N-terminal GST; dsDNA, one strand shown
# T11 sequence: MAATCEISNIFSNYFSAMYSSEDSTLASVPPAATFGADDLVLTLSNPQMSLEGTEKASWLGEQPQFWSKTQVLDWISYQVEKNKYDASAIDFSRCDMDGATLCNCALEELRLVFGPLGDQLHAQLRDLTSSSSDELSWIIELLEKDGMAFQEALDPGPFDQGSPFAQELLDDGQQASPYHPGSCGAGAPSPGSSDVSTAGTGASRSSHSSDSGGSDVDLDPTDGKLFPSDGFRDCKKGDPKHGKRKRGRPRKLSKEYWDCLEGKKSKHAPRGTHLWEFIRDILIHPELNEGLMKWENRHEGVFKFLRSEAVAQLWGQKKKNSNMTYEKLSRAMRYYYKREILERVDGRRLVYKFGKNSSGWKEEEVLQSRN
# Outline: as §1
# CRX = CRX (Homo sapiens, UniProt O43186 1-299); settings: protein: recombinant; tags: N-terminal GST; dsDNA, one strand shown
# Outline: as §1
# ETV1 = ETV1 (Homo sapiens, UniProt P50549 1-477); settings: protein: recombinant; tags: N-terminal GST; dsDNA, one strand shown
# Outline: as §1
# Sequence of ETV1 (P50549 whole entry): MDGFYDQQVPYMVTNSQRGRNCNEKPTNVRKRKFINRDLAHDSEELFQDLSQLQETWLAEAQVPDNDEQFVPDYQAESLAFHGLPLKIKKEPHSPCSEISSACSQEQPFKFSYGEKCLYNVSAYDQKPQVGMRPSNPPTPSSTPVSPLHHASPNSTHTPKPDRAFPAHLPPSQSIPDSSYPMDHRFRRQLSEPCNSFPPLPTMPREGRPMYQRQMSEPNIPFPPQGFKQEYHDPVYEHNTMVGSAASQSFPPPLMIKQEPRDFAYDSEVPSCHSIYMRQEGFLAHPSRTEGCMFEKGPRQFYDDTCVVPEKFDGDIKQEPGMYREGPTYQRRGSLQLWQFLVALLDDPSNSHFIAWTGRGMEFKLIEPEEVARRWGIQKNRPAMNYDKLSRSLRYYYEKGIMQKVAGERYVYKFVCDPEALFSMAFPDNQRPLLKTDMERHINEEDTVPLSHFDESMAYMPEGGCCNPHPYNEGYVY
# Sequence of SPIB (Q01892 whole entry): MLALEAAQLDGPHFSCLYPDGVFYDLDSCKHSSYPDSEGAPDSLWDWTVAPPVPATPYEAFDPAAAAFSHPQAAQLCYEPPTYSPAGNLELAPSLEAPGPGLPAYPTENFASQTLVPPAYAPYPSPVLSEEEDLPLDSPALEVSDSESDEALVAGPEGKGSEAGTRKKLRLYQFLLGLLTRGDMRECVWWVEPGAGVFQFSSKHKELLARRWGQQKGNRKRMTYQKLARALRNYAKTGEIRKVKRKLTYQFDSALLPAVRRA
# Sequence of HSF1 (Q00613 whole entry): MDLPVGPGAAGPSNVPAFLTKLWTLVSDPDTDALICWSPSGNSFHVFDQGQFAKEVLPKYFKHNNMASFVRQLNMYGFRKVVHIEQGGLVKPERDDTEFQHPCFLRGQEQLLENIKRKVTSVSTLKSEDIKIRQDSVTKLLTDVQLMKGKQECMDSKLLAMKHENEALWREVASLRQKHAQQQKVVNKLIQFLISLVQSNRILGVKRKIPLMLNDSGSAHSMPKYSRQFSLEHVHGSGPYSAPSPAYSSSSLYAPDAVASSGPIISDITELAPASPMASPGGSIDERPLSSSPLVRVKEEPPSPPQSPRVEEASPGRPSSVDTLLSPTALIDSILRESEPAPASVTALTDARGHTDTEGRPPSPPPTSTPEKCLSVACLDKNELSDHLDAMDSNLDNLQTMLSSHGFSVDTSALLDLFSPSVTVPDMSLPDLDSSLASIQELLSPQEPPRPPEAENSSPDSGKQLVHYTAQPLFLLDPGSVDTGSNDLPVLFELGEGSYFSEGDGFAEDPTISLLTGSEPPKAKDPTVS
# Sequence of ELF4 (Q99607 whole entry): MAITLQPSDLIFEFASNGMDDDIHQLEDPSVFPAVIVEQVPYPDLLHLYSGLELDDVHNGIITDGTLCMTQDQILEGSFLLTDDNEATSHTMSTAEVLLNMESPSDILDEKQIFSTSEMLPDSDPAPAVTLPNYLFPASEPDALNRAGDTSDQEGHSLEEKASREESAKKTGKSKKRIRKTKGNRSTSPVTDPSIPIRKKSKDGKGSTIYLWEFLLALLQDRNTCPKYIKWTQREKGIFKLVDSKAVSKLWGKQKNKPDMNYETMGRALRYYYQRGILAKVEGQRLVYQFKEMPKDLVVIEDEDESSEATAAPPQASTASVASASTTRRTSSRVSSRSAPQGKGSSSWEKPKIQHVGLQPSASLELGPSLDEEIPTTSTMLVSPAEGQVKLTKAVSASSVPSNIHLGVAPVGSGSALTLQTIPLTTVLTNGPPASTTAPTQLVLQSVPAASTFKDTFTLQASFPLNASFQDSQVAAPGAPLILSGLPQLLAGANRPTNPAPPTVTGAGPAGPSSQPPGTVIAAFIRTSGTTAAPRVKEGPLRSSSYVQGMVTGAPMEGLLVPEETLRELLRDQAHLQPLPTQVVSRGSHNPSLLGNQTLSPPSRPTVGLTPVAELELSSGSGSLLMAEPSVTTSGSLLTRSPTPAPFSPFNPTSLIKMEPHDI
# Sequence of CRX (O43186 whole entry): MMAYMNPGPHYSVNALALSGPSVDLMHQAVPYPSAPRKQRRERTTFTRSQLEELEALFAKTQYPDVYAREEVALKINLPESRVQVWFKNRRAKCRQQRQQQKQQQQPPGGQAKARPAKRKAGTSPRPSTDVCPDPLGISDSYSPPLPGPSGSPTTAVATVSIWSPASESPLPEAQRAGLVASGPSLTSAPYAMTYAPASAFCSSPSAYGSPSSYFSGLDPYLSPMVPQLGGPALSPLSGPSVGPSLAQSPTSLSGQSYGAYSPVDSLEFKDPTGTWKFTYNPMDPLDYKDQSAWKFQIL
# Sequence of ETV5 (P41161 whole entry): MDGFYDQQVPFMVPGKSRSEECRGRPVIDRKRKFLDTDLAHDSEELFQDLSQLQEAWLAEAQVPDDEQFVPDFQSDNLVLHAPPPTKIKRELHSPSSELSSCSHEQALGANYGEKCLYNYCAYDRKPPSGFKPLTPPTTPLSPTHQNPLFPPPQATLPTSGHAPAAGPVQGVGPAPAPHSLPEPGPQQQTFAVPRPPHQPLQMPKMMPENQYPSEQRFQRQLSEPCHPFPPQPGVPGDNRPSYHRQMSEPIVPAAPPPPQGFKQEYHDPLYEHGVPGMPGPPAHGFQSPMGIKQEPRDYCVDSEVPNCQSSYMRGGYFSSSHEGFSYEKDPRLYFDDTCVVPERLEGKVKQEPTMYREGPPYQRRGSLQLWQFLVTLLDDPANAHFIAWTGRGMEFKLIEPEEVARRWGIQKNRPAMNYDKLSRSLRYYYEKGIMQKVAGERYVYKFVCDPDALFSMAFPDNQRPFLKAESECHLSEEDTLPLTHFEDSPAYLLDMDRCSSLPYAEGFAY
# Sequence of ELF1 (P32519 whole entry): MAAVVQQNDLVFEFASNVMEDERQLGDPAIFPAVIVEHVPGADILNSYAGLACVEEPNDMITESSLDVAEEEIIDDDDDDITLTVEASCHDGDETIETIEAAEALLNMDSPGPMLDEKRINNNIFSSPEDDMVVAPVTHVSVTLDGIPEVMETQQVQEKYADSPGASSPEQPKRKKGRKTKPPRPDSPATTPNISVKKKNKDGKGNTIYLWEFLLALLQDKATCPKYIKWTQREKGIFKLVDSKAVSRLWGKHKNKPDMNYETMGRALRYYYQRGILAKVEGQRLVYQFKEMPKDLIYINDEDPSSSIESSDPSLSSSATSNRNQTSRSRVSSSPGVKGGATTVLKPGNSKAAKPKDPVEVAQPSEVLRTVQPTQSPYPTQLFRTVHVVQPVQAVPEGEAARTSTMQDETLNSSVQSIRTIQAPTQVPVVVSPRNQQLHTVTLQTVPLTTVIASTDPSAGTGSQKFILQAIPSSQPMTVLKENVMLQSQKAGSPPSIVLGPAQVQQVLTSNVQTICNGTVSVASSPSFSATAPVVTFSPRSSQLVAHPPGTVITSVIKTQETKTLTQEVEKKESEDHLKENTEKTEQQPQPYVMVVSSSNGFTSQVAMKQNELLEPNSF
sequence,measurement,setting,value
TCCTAA,binding signal,FLI1,"1.63 fold enrichment (6-mer frequency, TF over GST control)"
same,binding signal,ELK1,"1.34 fold enrichment (6-mer frequency, TF over GST control)"
same,binding signal,GABPA,"1.41 fold enrichment (6-mer frequency, TF over GST control)"
same,binding signal,ERG,"1.58 fold enrichment (6-mer frequency, TF over GST control)"
same,binding signal,ELF1,"1.49 fold enrichment (6-mer frequency, TF over GST control)"
same,binding signal,EHF,"1.27 fold enrichment (6-mer frequency, TF over GST control)"
same,binding signal,SPI1,"1.43 fold enrichment (6-mer frequency, TF over GST control)"
same,binding signal,SPIB,"1.49 fold enrichment (6-mer frequency, TF over GST control)"
same,binding signal,ELK3,"1.43 fold enrichment (6-mer frequency, TF over GST control)"
same,binding signal,FEV,"1.41 fold enrichment (6-mer frequency, TF over GST control)"
same,binding signal,ETV5,"1.4 fold enrichment (6-mer frequency, TF over GST control)"
same,binding signal,HSF1,"1.66 fold enrichment (6-mer frequency, TF over GST control)"
same,binding signal,SPIC,"1.38 fold enrichment (6-mer frequency, TF over GST control)"
same,binding signal,ELF4,"1.44 fold enrichment (6-mer frequency, TF over GST control)"
same,binding signal,ELK4,"1.39 fold enrichment (6-mer frequency, TF over GST control)"
same,binding signal,ETV2,"1.47 fold enrichment (6-mer frequency, TF over GST control)"
same,binding signal,ELF3,"1.57 fold enrichment (6-mer frequency, TF over GST control)"
same,binding signal,CRX,"2.09 fold enrichment (6-mer frequency, TF over GST control)"
same,binding signal,ETV1,"1.32 fold enrichment (6-mer frequency, TF over GST control)"
